Shown are actives, neighbours in structure and some others; about 8% of the full set was active somewhere.
SW480 rereplic = induces DNA re-replication in SW480 colon adenocarcinoma cells. SW480 DNA re-replication, Hoechst DNA content imaging, 48 h. Potency, µM (titrated, usually from 46.1 µM), hits mostly activators. 340,000 compounds, 1.8% hits; note: nearly all actives have a fitted effect of over 55% in size
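Image-based read-out: total Hoechst fluorescence of nuclei (405 nm excitation, 500-530 nm emission), with hits raising the fraction of high-intensity nuclei. SW480 colon cells incubated 48 hr with compounds at 37 C.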
HT1080 IDH1KD tx = HT-1080 IDH1 knockdown cell toxicity (counter line) | HT-1080 IDH1 knockdown viability, ATP luminescence, 48 h | Potency, µM (top dose mostly 46.1 µM), hits mostly cytotoxic | 360,000 compounds, 2% hits
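IDH1KD HT-1080 cells, 750/well, RPMI + 5% FBS; compound pinned after 2 h settling; 48 h, 37 °C; CellTiter-Glo luminescence; % activity normalised to DMSO and no-cell wells; curves fitted, classed by r2 and efficacy.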
MCF10A rereplic = inducers of DNA re-replication in MCF 10A breast cells; MCF 10A DNA re-replication, Hoechst nuclear intensity, 48 h; 350,000 compounds, 2.9% hits; Potency, µM (series often up to 46.1 µM), actives largely listed as activators; note: nearly all actives have a fitted effect of over 50% in size
KB-V1 cytotox = KB-V1 MDR subline cytotoxicity. KB-V1 MDR cells viability, CellTiter-Glo, 72 h. Potency, µM (top dose mostly 46.1 µM), hits mostly cytotoxic. 400,000 compounds, 3.4% hits. AID 1347076; note: nearly all actives have a fitted effect of over 60% in size
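Cytotoxicity via CellTiter-Glo luminescence after 72 h compound exposure at 37 degrees C. Cells: drug-selected KB-V1 line, DMEM phenol-red free plus 10% FBS. Compounds tested at multiple concentrations; normalized data fitted to concentration-effect curves.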
HT1080NT lethal = kills 2HG-producing HT-1080-NT fibrosarcoma cells. 360,000 compounds, 1.6% hits. AID 686970. HT-1080-NT fibrosarcoma viability, CellTiter-Glo ATP luminescence, 48 h. Potency, µM (titrated, usually from 46.1 µM), actives largely listed as cytotoxic;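 note: NT is the 2HG producing partner of a matched IDH1 knockdown line; nearly all actives have a fitted effect of over 55% in size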
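Compounds were tested in concentration-response format on HT-1080-NT cells for 48 hours at 37 degrees C. Cell viability came from CellTiter-Glo luminescence; curves were classified by r2, response magnitude and activity.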
KB-3-1 tox = kills parental KB-3-1 adenocarcinoma cells; KB-3-1 viability, CellTiter-Glo ATP luminescence, 72 h; Potency, µM (titrated, usually from 46.1 µM), most hits filed as cytotoxic; 400,000 compounds, 1.4% hits; AID 1347075; note: nearly all actives have a fitted effect of over 60% in size
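Parental KB-3-1 adenocarcinoma cells in phenol-red-free DMEM with 10% FBS were pin-treated with compounds at several concentrations, incubated 72 h at 37 °C, and viability read by CellTiter-Glo luminescence; concentration-effect curves were fitted after normalization.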
A number is an active result; 0 = inactive; ? = inconclusive; - = no result shown; [ ] = remark or other dose. Calls come from the whole dose curve; as a rule, active = well fitted curve in the direction sought with a large enough effect; inconclusive = small, poorly fitted or top-dose-only effect, or another doubt; inactive = no such curve, though single readings can be large; an effect the other way counts as inactive or inconclusive.

SMILES	SW480 rereplic	HT1080 IDH1KD tx	MCF10A rereplic	KB-V1 cytotox	HT1080NT lethal	KB-3-1 tox
COc1cccc(C(=O)Nc2cccc(-c3cn4c(C)csc4n3)c2)c1OC	-	-	-	0	-	0
Cc1cc(NC(=O)CSc2c(C)[nH]c3ccccc23)no1	0	0	0	0	0	0
O=C(CCc1nc(-c2ccc(Cl)cc2)no1)NC1CCCCC1	0	0	?	?	0	0
Cc1cc(Br)cn2c(Cc3cccc(Cl)c3)c(-c3ccco3)nc12	-	?	-	0	?	?
CN(C)/C=C/C(=O)c1ccc(F)cc1	0	0	18µM	0	0	0
CC1CC(C)CN(C(=O)c2cc3c(=O)n4ccccc4nc3s2)C1 (stereo not given)	0	0	21µM	0	0	0
COc1cccc(Nc2nc(C(N)Cc3ccc(C(F)(F)F)cc3)cs2)n1 (stereo not given)	-	23µM	-	0	13µM	0
CCCCCCCn1c(NC(=O)CC)nc2ccccc21	0	?	6.5µM	9.2µM	0	?
O=C(Oc1c(CN2CCOCC2)cc(Cl)c2cccnc12)c1ccccc1	8.2µM	10µM	?	?	?	?
CN1/C(=C\C(=O)c2cccs2)Sc2ccccc21	14.6µM	?	18.4µM	?	?	0
N=C1C(c2ccccc2)=C(O)CN1c1ccccc1	0	0	0	0	0	0
Cc1cccn2c(=O)c3cc(C(=O)O)n(C)c3nc12	0	0	0	0	0	0
COc1ccc2cc(CN(C(=O)Nc3ccccc3OC)C3CCCC3)c(=O)[nH]c2c1	?	?	?	?	0	0
CCc1ccc(Nc2cc(C)nc3ncnn23)cc1	0	0	0	?	0	?
COc1ccccc1NC(=O)C1CCN(c2cnccn2)CC1	-	-	-	0	-	0
N#CC1=C(N)NC(SCC(=O)c2ccc(Br)cc2)=C(C#N)C12CCCCC2	?	0	?	16µM	0	?
COCCCNC(=O)CN1C(=O)/C(=C/c2ccccc2)Sc2ccccc21	0	0	0	?	?	0
CCC(=O)NC(c1cccc([N+](=O)[O-])c1)c1c(O)ccc2ccccc12 (stereo not given)	0	0	0	0	0	0
CCCC(C)c1nc(C(N)=O)c2[nH]c(=O)n(-c3ccc(OC)c(OC)c3)c2n1 (stereo not given)	0	0	0	5.8µM	0	0
CCOC(=O)C1=C(c2ccccc2)NC(N)=NC1c1ccc(OCc2ccc(Cl)cc2)c(OC)c1 (stereo not given)	?	0	18µM	0	0	?
O=[N+]([O-])c1ccc(Cl)c(S(=O)(=O)/N=C(/Sc2ccc(Br)cc2)c2ccccc2)c1	-	-	-	0	-	?
Cc1cccc(NC(=O)C(NS(=O)(=O)c2ccc3c(c2)oc(=O)n3C)C(C)C)c1 (stereo not given)	-	-	-	0	-	0
Cc1onc(-c2ccccc2)c1-c1nnc(CN2CCN(S(=O)(=O)c3ccccc3F)CC2)o1	0	0	0	3.26µM	0	?
COc1ccc(Br)cc1CNC(=O)c1nn(-c2ccc(C)cc2)c(=O)c2c1c1ccccc1n2C	-	-	-	0	-	0
COc1ccc2c(c1)c1c(c(=O)n(-c3cc(Cl)ccc3C)c(=O)n1Cc1ccc(F)cc1)n2C	-	-	-	0	-	0
SMILES	SW480 rereplic	HT1080 IDH1KD tx	MCF10A rereplic	KB-V1 cytotox	HT1080NT lethal	KB-3-1 tox
COC(=O)c1[nH]c2c(c1C)C(=O)CC(c1cccs1)C2 (stereo not given)	?	1µM	2.1µM	2.1µM	1µM	?
COc1ccc(N(CC(=O)Nc2cccc(C(=O)O)c2)S(=O)(=O)c2c(C)noc2C)cc1	0	0	0	0	0	0
Cn1c(SCC(=O)Nc2cccc(C(=O)O)c2)nnc1-c1cc2cc(Br)ccc2o1	0	0	0	0	0	0
O=C(Nc1ccccc1)c1cccc(S(=O)(=O)Nc2cccc(F)c2)c1	-	-	-	0	-	0
Cc1cccc(C(C)C)c1NC(=O)C1CN(S(=O)(=O)c2ccccc2)CCN1S(=O)(=O)c1ccccc1 (stereo not given)	0	0	0	4.11µM	0	0
COc1ccccc1CNc1cc(CSc2ccc(Cl)cc2)nc(C)n1	0	?	?	14.6µM	?	?
COc1ccc(C(=O)NC(=S)Nc2cccc(NC(=O)c3ccco3)c2)cc1[N+](=O)[O-]	0	0	0	0	0	0
O=C(N/N=C/c1ccc[nH]1)c1ccc(COc2cccc3cccnc23)cc1	0	5.2µM	?	0	?	2.3µM
O=C(CCCCn1c(=O)[nH]c2ccccc2c1=O)NCCC1=CCCCC1	0	0	0	16.4µM	0	0
CCc1ccc(NC(=O)c2cccc(N3CCCS3(=O)=O)c2)cc1	-	-	-	0	-	0
CCOc1ccc2c(c1)[N+](C)(C)C(C)(C)C=C2C	0	0	0	0	0	8.2µM
COCCOC(=O)C1=C(C)Nc2ncnn2C1c1ccccc1 (stereo not given)	0	0	0	0	?	0
CCC1CSC(Nc2ccc(C(=O)/C=C/c3ccc(OC)c(OC)c3)cc2)=N1 (stereo not given)	?	?	?	2.9µM	?	?
CCCCNc1c(-c2ccc(-c3ccc(OC)cc3)c(OC)c2)nc2ccccn12	?	0	21µM	?	0	?
Cc1ccc(S(=O)(=O)N2CCOCC2)cc1NC(=O)CN1CCN(C)CC1	0	0	0	0	0	0
O=C(NCc1ccc(OC(F)(F)F)cc1)c1cc(-c2ccccc2)nn1CC1CC(c2cccnc2)=NO1 (stereo not given)	0	0	0	21µM	0	0
COc1cccc(/C=N/NC(=O)CCn2c3ccccc3c3ccccc32)c1	0	0	0	0	0	0
Oc1c(CN2CCCCC2)cc(Br)c2cccnc12	?	?	23µM	?	?	13µM
Cc1ccc(CNc2nc(NCc3ccccc3)nc3ccsc23)c(C)c1	-	?	-	?	26µM	?
CCOC(=O)c1cc(-c2ccc(F)cc2)n(CCC(=O)NC2CCC(C)CC2)c1C (stereo not given)	-	-	-	0	-	?
CCN(CC)c1ccc(/C=C/c2ccccn2)cc1	-	-	-	0	-	0.326µM
CC1(c2nnc(-c3ccccc3)o2)CC(c2ccc(F)cc2)=NO1 (stereo not given)	0	0	0	0	0	0
Cc1cc([N+](=O)[O-])ccc1NCc1ccccc1[N+](=O)[O-]	0	0	0	0	0	?
CCOC(=O)c1cccc(C(=O)Oc2ccccc2)n1	0	0	21µM	0	0	0
C#C[C@]1(O)CC[C@H]2[C@@H]3CCC4=C(CCC(=O)C4)[C@H]3CC[C@@]21C	0	0	0	14.6µM	0	?
CC(=NNC(=S)N1CC2CCC(CC2)C1)c1cccc(C)n1	0.41µM	?	?	?	0	?

Compound activity deposited in PubChem by National Center for Advancing Translational Sciences (NCATS).
